An excerpt weighted towards active compounds, which were near 10% of everything screened.
HPGD block: inhibitors of human 15-hydroxyprostaglandin dehydrogenase (HPGD). P15428. purified HPGD, NADH fluorescence kinetic, PGE2 substrate. Potency, µM, inactives show at the highest dose activity change, negative = inhibition, actives largely listed as inhibitors. 4.3% of 150,000 active. AID 894; further: potency means the concentration at half of the fitted maximal effect
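NADH formation kinetics: reaction with 30 uM PGE2 and 1 mM NAD+ (final), 20 nM enzyme, Tris-HCl pH 8 with Tween 20, after 15 min compound preincubation at room temperature. Fluorescence change, last versus first of five reads.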
ALOX12 inhib: 12-hLO (ALOX12) enzyme inhibition. P18054. purified 12-hLO, xylenol orange hydroperoxide absorbance. Potency, µM (top dose mostly 57.1 µM), inactives show at the top dose activity change, negative = inhibition, usual class: inhibitors. 0.12% of 150,000 active; active means well fitted inhibition curve with a large enough effect; inconclusive means small, poorly fitted or top-dose-only effect; further: potency means the concentration at half of the fitted maximal effect; nearly all actives have a fitted effect of over 55% in size
Target sequence (P18054 whole entry, looked up): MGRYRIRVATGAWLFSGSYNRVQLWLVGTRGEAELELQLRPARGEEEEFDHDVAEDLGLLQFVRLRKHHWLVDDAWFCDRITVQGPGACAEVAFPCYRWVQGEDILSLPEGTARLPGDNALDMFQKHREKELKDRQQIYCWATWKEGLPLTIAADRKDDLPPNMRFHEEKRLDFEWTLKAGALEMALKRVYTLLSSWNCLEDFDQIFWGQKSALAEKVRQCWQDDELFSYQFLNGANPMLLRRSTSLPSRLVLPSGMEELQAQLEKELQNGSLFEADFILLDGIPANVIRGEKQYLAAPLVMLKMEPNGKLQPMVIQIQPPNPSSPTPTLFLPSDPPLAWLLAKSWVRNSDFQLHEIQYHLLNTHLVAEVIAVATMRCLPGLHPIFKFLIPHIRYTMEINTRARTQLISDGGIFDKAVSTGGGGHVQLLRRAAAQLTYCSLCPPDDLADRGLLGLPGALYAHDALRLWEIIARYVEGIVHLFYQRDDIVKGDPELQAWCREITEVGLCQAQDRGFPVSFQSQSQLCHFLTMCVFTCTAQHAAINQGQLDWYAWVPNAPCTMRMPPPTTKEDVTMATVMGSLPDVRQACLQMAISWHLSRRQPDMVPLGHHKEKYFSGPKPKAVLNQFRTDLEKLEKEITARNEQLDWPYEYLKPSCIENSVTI
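Purified human 12hLO (150 nM final) was preincubated with compounds for 15 min at room temperature in 25 mM Hepes pH 7.0, 0.01% Triton X-100, then reacted with 40 uM arachidonic acid for 30 min. Hydroperoxide was detected with ferrous iron/xylenol orange.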
ALDH1A1 block: ALDH1A1 (human) enzyme inhibition | P00352 | Purified ALDH1A1, NADH fluorescence, propionaldehyde substrate | Potency, µM (highest dose often 75.3 µM), for inactives: at the highest dose activity, negative = inhibition, hits mostly inhibitors | 7.3% of 220,000 active;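 further: potency means the concentration at half of the fitted maximal effect; plate controls were no enzyme wells and a reference inhibitor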
PNC assembly inh: blocks assembly of the perinucleolar compartment. PC3M PTB-GFP, PNC prevalence imaging, 16 h; hits give low values. activity change (PNC), negative = inhibition, % at 10 µM. 3.1% of 140,000 active. AID 2417;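 active means readout at or below -70, meaning at least 70% loss of cells showing the perinucleolar compartment, a nuclear body marking cancer cells; inconclusive means readout between -30 and a set limit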;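 further: plate controls were DMSO wells for no effect and camptothecin positive control wells for full effect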
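Read-out is percentage of cells bearing a perinucleolar compartment, from automated 20x imaging of fixed, Hoechst-stained PC3M PTB-GFP cells. Cells were seeded 4 h, then exposed 16 h to compound (23 nl of library stock) in duplicate plates.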
Lamin A splicing: changes lamin A minigene splicing in HeLa cells. HeLa LMNA splicing GFP/RFP minigene ratio, 48 h. 0.01% of 200,000 active. Potency, µM (highest dose often 46.1 µM), for the others: at the top dose ratio change, negative = inhibition, actives largely listed as inhibitors; active means well fitted inhibition curve with a large enough effect in the signal ratio, with a control signal flat, not every such curve was filed as active; inconclusive means small, poorly fitted or top-dose-only effect, or effect the other way, or a change in a side signal; the % refers to the signal ratio; further: potency means the concentration at half of the fitted maximal effect
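S3 HeLa stable clones carrying a lamin A-EGFP splicing minigene plus DsRed2 were seeded at 600 cells/well in Opti-MEM with 2% FBS, pin-dosed and incubated 48 h at 37°C. Acumen cytometry (488 nm) gave the GFP/RFP total-intensity ratio.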
* hit, by the source's call; ? = inconclusive; · = no result given; [ ] = another dose, or the depositor's remark. Unless noted, the call rests on the fitted dose curve; in most records, active means well fitted inhibition curve with a large enough effect (not every such curve was filed as active); inconclusive means small, poorly fitted or top-dose-only effect, or another doubt; inactive means no such curve, though single readings can be large or run the other way. Unless noted, on the % scale 0 is the no-effect control and ±100 the full control effect.

SMILES	HPGD block	ALOX12 inhib	ALDH1A1 block	PNC assembly inh	Lamin A splicing
CC(=O)c1ccc(NC(=S)Nc2ccc(N3CCOCC3)cc2)cc1	·	·	22µM*	·	?
CCOc1ccccc1Nc1nc(-c2sc(C)nc2C)cs1	·	·	20µM*	·	·
O=C(CCS(=O)(=O)c1cccc2nonc12)NCCc1ccccc1	-8%	-10%	22µM*	?	-8%
CCOC(=O)c1ccc(Nc2cc(C)nc3ncnn23)cc1	-24%	1%	10µM*	?	-10%
CCOC(=O)C1=C(C)NC(=S)NC1/C=C/c1ccccc1 (configuration not stated)	-14%	?	0%	-100*	?
CCOC(=O)c1cc(-c2ccccc2)n(CC(=O)O)c1C	25µM*	4%	?	-30	13%
COc1ccc(-c2nnc(SCC(=O)Nc3cc(OC)ccc3OC)nc2-c2ccc(OC)cc2)cc1	·	·	·	·	-5%[46 µM]
O=S(=O)(NCCc1ccc2c(c1)OCCO2)c1cccs1	-13%	2%	-8%	-81*	-10%
S=c1[nH]nc(-c2cc(-c3ccco3)[nH]n2)n1-c1ccccc1	20µM*	-2%	?	61	0%[0.0737 µM]
Cc1cccc2sc(NC(=O)CN3C(=O)c4ccccc4C3=O)nc12	-7%	-1%	10%	?	-4%
CC(=O)c1cccc(NC(=O)COc2ccccc2)c1	-9%	-2%	12%	?	7%
CC1=NN(c2ccccc2)C(=O)/C1=C\c1cc(C)n(-c2ccccc2)c1C	-24%	1%	?	?	-1%
CCC1CCCCN1C(=O)CSc1n[nH]c(-c2ccccc2Cl)n1 (configuration not stated)	·	·	·	·	-16%[46 µM]
CCc1cnc2c(c1SCCC(C)C)c(=O)n(C)c(=O)n2C	·	·	·	·	-17%[46 µM]
O=C(NC1CCCCCC1)C(=S)NCCc1ccccc1	·	·	11µM*	·	·
COCCCNC(=O)/C(C#N)=c1\s/c(=C\c2ccccc2OC(F)F)c(=O)n1CCCOC	?	8%	-9%	?	0%
O=c1cnc2cncnc2n1Cc1ccccc1Cl	·	·	3.5µM*	·	?
COc1cc(C(=O)N2CCN(S(=O)(=O)c3ccc(C)cc3)CC2)ccc1OCc1c(C)noc1C	-5%	-14%	4%	25	?
CCOC(=O)C1=C(CN2CCN(c3ccccc3F)CC2)NC(=O)NC1c1ccc(OC)cc1 (configuration not stated)	·	·	·	·	-18%[46 µM]
Cc1ccc(S(=O)(=O)NCC(c2cccnc2)N(C)C)cc1 (configuration not stated)	-9%	-6%	32µM*	39	1%
COc1ccc(C2NC(=O)C(C#N)=C(S)N2c2cccc(C)c2)cc1OC (configuration not stated)	·	·	?	·	2%[46 µM]
CCOc1cc(/C=C2\SC(=N)N(c3nonc3N)C2=O)ccc1OCC(N)=O	13µM*	5%	-18%	17	?
CCOC(=O)C(N)CSC1CC(=O)N(c2ccc(C(=O)OC)cc2)C1=O (configuration not stated)	-10%	3%	7.1µM*	-2	?
O=C(N/N=C/c1cn(Cc2ccccc2)c2ccccc12)c1cccnc1	-19%	0%	14µM*	-26	?
O=c1ncccn1[C@@H]1O[C@H](CO)C(O)[C@@H]1O (some centres not stated)	-26%	4%[0.00818 µM]	-8%	·	·
SMILES	HPGD block	ALOX12 inhib	ALDH1A1 block	PNC assembly inh	Lamin A splicing
Cc1ccc2c(c1)c(N=NC(N)=S)c(O)n2Cc1ccccc1	-6%	-1%	0.63µM*	20	6%
Cc1cc(NC(=O)c2ccccc2)ncc1NC(=O)c1ccco1	?	-1%	11µM*	20	-10%
C(=C\c1nc(-c2ccccc2)oc1Nc1ccc2ccccc2c1)/c1ccccc1	-7%	0%	12%	·	·
Cc1ccccc1-c1cncnc1Nc1ccccc1	·	·	7%	·	-7%
Cc1cc2ccccc2nc1SCC(=O)Nc1nc(-c2ccccc2)cs1	-9%	15%	7.9µM*	?	-3%
COc1cccc(Nc2ncc3nc(C)c(=O)n(C)c3n2)c1	·	·	3%	·	-15%
CCN(CC)c1ccc(/C=N/NC(=O)c2ccc(O)cc2)cc1	?	0%	?	·	·
COc1cccc(NC(=O)c2ccc3c(c2)N(CC(=O)N2CCCCC2)C(=O)C(C)(C)O3)c1	-6%	-9%	-4%	19	1%
Cn1c(C(=O)N2CCN(Cc3ccccc3)CC2)cc2c(=O)n(C)c3ccccc3c21	16µM*	4%	?	33	-11%
O=C1C2C3CCCC3=C3CCCC3C2C(=O)N1c1ccc(F)cc1 (configuration not stated)	-5%	-4%	1%	16	13%
Cc1ccc(S(=O)(=O)N2CCCN(S(=O)(=O)c3ccc(C)cc3)CC2)cc1	-10%	-13%	?	-19	-9%
CCOc1ccc(OCCSc2nc3ccccc3[nH]2)cc1	25µM*	5%	-6%	-92*	?
COCCNC(=O)CSc1nc2cc3c(cc2c(=O)n1Cc1ccco1)OCO3	-6%	2%	13µM*	-23	5%
CC(=O)c1nc(N2C(=O)CC(Cc3ccccc3)C2=O)sc1C (configuration not stated)	28µM*	-5%	-2%	14	-9%
CCS(=O)(=O)c1nc(S(=O)(=O)c2ccc(Cl)cc2)c(N2CCc3ccccc3C2)s1	-8%	-1%	1.4µM*	?	?
O=c1[nH]c2ccccc2c(O)c1O	·	·	0.56µM*	·	·
O=C(CSc1nnnn1-c1ccc(Cl)cc1)NC(=O)Nc1ccc2c(c1)OCCO2	-11%	0%	-1%	11	-6%
COC(=O)c1nn2c(C(F)(F)F)cc(-c3ccc(Br)o3)nc2c1Br	-8%	-12%	14µM*	-18	-4%
CCCN1C(=O)C(O)(CC(=O)c2ccc(CC)cc2)c2ccccc21 (configuration not stated)	·	·	·	·	-5%[46 µM]
O=[N+]([O-])c1cccnc1Oc1ccc(C2SCCS2)cc1	·	·	18µM*	·	·
C[n+]1c2n(c3ccccc31)N=C(c1ccc(-c3ccccc3)cc1)CS2	·	·	-15%	·	-7%[46 µM]
COc1ccc(/C=N/NC(=O)CNc2c(Br)cc(C)cc2Br)c(C(=O)O)c1OC	·	·	7.1µM*	·	7%[46 µM]
C=C(Br)CN(C)CC(=C)Br	-1%	-5%[11.4 µM]	-3%[13.5 µM]	·	·
O=C1ON=C(c2ccc(Cl)cc2)/C1=C/c1ccc(O)cc1	·	·	13µM*	·	?
NNC(=O)c1cc(-c2ccc(O)cc2)nc2ccc(Br)cc12	·	·	14µM*	·	?
COc1ccc(C(=O)C2C(c3ccc(-c4ccccc4[N+](=O)[O-])o3)NC(=O)NC2(O)C(F)(F)F)cc1 (configuration not stated)	-11%	-3%	13µM*	?	-11%
O=C1CCCN1CCC1CCN(C2CC(=O)N(Cc3ccc(N4CCCC4=O)cc3)C2=O)CC1 (configuration not stated)	5%	0%	?	?	?
